# For some assays here: Potency and affinity values are given separately.
# Tests used:
# Set-up in all cases: scale not given: direction of the effect not stated beside the values
# [1] = biological target: Protein translocase subunit SecA (Escherichia coli (strain K12)) (UniProt P10408); test: Assay to Identify E. coli SecA ATPase Inhibitors; type: functional; conditions: 30 µM
# [2] = biological target: T1, Ubiquitin-activating enzyme e1, putative (Leishmania donovani (strain BPK282A1)) (UniProt E9BSI1); test: Leishmania donovani Ubiquitin Activating Enzyme (LdE1); type: functional; conditions: 30 µM
# T1 sequence (whole entry): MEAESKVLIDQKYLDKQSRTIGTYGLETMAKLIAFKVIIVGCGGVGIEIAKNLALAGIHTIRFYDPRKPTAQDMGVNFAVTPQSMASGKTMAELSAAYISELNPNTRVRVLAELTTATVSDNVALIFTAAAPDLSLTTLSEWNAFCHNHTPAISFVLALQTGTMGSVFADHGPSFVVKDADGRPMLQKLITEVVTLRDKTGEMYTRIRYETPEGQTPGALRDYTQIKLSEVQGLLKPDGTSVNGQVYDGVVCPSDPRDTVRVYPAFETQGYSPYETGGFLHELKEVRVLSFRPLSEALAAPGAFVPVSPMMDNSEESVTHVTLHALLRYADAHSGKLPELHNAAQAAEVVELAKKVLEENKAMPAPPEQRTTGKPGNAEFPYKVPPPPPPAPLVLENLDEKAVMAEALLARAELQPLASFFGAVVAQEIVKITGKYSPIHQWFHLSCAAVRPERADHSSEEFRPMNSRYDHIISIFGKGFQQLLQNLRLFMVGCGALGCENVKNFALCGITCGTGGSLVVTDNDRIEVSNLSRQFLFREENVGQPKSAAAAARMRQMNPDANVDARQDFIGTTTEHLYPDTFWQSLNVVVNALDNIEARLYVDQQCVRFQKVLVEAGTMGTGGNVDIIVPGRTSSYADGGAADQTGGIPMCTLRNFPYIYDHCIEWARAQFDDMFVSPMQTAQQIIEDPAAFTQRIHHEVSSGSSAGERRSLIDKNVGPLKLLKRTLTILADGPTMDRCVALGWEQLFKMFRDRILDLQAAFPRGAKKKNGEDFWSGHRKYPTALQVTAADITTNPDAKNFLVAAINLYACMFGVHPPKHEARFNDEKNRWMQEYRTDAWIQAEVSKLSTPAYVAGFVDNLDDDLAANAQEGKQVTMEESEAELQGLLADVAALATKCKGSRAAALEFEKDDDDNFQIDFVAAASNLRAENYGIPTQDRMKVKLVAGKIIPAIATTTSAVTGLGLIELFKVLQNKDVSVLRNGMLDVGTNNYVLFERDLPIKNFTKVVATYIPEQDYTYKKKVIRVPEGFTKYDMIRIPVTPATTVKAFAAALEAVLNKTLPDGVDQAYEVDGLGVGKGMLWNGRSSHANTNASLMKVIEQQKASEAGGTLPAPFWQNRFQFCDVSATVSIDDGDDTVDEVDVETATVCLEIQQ
# [3] = biological target: AMP-activated protein kinase, AMPK (Homo sapiens) (UniProt P54646+O43741+P54619+Q9UGJ0+Q9Y478+Q13131+Q9UGI9); test: AMP-dependent Kinase enzyme assay. An in vitro enzyme assay that detects ADP turnover that is directly proportional to AMPK activity. This uses naive AMPK that is activated during the assay with MK-8722; type: functional; conditions: 30 µM
# [4] = biological target: Sialic acid-binding Ig-like lectin 9 (Homo sapiens) (UniProt Q9Y336); test: Hs-Siglec9 ALPHAscreen SOP 20170721; conditions: 10 µM
# Chain of Sialic acid-binding Ig-like lectin 9 (Homo sapiens) (Q9Y336 whole entry): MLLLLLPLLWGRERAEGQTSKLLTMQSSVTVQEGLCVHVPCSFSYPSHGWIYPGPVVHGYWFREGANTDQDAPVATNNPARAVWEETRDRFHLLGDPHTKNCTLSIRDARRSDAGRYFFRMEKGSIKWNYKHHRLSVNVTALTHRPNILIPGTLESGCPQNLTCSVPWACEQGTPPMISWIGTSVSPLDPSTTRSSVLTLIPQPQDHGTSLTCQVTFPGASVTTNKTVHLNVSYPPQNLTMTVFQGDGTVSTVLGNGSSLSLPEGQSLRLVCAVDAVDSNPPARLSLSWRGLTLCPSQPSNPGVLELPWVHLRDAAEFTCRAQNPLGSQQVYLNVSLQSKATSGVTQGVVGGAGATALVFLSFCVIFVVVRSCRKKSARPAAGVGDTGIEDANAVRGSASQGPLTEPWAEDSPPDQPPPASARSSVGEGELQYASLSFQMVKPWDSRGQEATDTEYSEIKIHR
# [5] = tested on: Trypanosoma cruzi; test: Trypanosoma cruzi phosphomannomutase and mannose-1-phosphate guanylyltransferase assay; type: functional; conditions: 10 µM
# [6] = biological target: T2, Arginase-2, mitochondrial (Homo sapiens) (UniProt P78540); test: in vitro enzyme assay to detect the production of urea directly proportional to the activity of Arginase II; type: functional; conditions: 33.3 µM; further: in the data most compounds retested in dose-response had high values
# T2 sequence (whole entry): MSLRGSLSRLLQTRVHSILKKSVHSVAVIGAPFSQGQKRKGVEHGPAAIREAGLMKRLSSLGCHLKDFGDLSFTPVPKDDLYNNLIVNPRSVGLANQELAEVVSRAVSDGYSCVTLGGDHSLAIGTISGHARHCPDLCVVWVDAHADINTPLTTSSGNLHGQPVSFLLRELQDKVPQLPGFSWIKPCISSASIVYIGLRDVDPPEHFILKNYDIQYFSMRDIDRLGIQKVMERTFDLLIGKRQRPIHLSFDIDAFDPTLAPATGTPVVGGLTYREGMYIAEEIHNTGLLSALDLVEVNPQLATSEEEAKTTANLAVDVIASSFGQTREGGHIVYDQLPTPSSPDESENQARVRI
# [7] = biological target: T3, Proteasome subunit beta (Trypanosoma cruzi) (UniProt O96673); test: Trypanosoma cruzi proteasome chymotrypsin-like activity (TcProtChymo) assay.; further: in the data most compounds retested in dose-response had high values; type: functional; conditions: 9.37 µM
# T3 sequence (whole entry): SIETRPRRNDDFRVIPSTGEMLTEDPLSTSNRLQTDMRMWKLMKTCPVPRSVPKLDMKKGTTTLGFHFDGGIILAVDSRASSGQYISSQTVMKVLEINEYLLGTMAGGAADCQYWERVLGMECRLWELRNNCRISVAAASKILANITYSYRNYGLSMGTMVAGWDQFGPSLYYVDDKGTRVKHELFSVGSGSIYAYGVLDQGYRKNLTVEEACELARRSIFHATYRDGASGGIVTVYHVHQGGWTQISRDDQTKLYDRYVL
# [8] = organism: Homo sapiens; test: To identify inhibition of the IFN signalling (Jak-Stat) pathway via expression of an eGFP reporter gene under the control of an IFN-stimulated response element (ISRE) containing MxA promoter.; type: functional; conditions: 30 µM
# [9] = biological target: T4, Tyrosyl-tRNA synthetase, putative (Trypanosoma cruzi (strain CL Brener)) (UniProt Q4DSP6); test: Trypanosoma cruzi tyrosyl tRNA synthetase (TcYRS) _High Tyrosine SOP; type: functional; conditions: 30 µM; further: in the data most compounds retested in dose-response had high values
# T4 sequence (whole entry): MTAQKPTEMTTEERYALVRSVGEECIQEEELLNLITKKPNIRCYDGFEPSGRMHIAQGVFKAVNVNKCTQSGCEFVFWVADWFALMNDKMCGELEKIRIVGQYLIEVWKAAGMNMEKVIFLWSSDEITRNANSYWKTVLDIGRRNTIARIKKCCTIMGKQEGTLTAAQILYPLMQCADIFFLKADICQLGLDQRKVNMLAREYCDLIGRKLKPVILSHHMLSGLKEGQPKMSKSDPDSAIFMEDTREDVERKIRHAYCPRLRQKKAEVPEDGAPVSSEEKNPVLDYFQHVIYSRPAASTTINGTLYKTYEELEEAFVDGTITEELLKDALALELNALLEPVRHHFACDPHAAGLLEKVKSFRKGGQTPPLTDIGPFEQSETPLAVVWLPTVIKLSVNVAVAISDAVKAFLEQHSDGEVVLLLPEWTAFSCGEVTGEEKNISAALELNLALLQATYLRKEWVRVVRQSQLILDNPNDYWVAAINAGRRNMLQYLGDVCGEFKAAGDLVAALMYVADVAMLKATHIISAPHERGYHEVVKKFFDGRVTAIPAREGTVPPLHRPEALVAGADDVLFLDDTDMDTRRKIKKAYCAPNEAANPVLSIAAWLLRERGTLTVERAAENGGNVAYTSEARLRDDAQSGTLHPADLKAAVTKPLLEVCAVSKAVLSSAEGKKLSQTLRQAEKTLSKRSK
# [10] = biological target: T4, Tyrosyl-tRNA synthetase, putative (Trypanosoma cruzi (strain CL Brener)); test: Trypanosoma cruzi tyrosyl tRNA synthetase (TcYRS) SOP; type: functional; conditions: 30 µM
# [11] = biological target: Chromo domain-containing protein 1 (Saccharomyces cerevisiae (strain ATCC 204508 / S288c) (Baker's yeast)) (UniProt P32657); test: ScCHD-1 Enzyme Inhibition Assay; type: functional; conditions: 30 µM; further: in the data most compounds retested in dose-response had high values
# Chain of Chromo domain-containing protein 1 (Saccharomyces cerevisiae (strain ATCC 204508 / S288c) (Baker's yeast)) (P32657 whole entry, the tested form may be a part): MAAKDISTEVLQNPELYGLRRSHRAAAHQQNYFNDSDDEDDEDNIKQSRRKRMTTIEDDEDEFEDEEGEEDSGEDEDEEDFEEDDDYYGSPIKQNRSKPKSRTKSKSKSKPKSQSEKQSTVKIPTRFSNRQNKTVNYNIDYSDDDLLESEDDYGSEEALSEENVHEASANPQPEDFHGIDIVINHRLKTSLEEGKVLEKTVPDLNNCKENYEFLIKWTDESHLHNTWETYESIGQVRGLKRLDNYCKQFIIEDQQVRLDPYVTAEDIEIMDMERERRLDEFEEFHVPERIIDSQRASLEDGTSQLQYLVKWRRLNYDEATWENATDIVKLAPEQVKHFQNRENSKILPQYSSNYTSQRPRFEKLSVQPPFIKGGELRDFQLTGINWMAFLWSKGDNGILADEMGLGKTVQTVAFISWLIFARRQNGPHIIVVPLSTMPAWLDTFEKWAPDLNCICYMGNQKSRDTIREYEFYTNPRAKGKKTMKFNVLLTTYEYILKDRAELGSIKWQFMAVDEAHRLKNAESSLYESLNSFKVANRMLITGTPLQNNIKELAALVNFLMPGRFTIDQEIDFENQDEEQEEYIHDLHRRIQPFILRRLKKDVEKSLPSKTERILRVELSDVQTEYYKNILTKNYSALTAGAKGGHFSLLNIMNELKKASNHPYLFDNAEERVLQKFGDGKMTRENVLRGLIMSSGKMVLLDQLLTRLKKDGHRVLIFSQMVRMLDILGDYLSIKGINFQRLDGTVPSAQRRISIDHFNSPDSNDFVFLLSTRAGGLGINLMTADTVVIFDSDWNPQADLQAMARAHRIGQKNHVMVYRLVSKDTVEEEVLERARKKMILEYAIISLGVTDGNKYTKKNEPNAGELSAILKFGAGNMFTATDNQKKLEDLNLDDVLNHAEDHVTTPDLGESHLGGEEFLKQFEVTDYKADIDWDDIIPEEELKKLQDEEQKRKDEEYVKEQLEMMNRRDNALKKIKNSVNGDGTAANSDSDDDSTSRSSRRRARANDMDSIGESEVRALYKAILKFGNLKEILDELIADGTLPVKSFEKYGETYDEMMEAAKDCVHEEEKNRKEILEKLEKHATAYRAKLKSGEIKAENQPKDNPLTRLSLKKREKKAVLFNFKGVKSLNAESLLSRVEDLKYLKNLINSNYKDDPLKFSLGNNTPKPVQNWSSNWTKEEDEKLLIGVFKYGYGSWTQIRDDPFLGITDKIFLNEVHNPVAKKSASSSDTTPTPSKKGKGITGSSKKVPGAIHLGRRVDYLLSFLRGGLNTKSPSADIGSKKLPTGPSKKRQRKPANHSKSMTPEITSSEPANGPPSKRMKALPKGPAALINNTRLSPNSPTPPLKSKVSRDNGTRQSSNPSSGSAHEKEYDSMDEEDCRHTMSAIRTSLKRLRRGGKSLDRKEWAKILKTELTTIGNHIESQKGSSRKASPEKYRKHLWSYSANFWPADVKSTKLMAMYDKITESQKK
# Chain of Protein translocase subunit SecA (Escherichia coli (strain K12)) (P10408 whole entry): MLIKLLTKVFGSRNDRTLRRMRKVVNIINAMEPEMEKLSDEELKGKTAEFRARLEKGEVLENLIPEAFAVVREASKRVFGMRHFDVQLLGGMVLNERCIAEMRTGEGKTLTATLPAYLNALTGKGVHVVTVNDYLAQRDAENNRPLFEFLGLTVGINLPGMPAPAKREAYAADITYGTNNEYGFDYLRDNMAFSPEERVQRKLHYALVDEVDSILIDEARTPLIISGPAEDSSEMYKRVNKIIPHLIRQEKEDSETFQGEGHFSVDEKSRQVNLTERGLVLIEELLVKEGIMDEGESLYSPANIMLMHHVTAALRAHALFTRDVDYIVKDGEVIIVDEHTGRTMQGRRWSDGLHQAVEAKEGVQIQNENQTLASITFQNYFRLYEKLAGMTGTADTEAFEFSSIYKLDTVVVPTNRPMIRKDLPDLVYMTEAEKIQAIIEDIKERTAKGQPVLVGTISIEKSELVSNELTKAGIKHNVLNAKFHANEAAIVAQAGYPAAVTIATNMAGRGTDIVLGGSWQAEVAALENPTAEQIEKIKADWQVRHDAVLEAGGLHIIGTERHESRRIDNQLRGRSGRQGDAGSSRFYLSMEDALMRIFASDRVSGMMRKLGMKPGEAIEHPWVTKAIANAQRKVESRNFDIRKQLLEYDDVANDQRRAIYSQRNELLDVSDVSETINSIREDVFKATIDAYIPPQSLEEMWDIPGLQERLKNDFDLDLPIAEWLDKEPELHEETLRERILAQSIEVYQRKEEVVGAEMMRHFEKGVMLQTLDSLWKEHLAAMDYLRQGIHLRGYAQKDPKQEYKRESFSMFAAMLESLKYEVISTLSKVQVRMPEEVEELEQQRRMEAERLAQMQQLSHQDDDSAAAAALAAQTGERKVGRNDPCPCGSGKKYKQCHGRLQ
Structure (SMILES),Percent Effect [1] [%],Percent Effect [2] [%],Percent Effect [3] [%],Percent Effect [4] [%],Percent Effect [5] [%],Percent Effect [6] [%],Percent Effect [7] [%],Percent Effect [8] [%],Percent Effect [9] [%],Percent Effect [10] [%],Percent Effect [11] [%]
CCc1nccc(CN2CCCC(c3nn(C)c(=O)n3CC)C2)n1 (configuration not stated),-3.27,8.11,-2.62,37.3,2.64,8.19,-1.63,2.84,4.3,13.6,-3.17
O=C(CCC(=O)N1CCCC1c1cccs1)N1CCc2sccc2C1 (configuration not stated),1.64,-8.11,-5.22,4.27,5,-1.6,3.42,19.6,3.45,3.7,-5.21
Cc1c(C(=O)N2CCCC2c2cnn(C)c2)nnn1-c1ccccc1 (configuration not stated),-5.12,13.5,-11.2,15.4,4.55,-3.14,9.87,8.27,0.99,13.4,-7.97
CC(C)Oc1ccc(CSc2nnc(CN3CCCC3=O)o2)cc1,-7.37,-5.33,-6.5,10,8.28,1.04,9.24,13.4,1.64,6.17,-3.99
CC(C)COCC1CN(Cc2ccc3c(c2)OCO3)Cc2ncn(C)c21 (configuration not stated),-6.14,-5.41,10.1,2.92,-1.17,-3.75,2.11,29.9,3.96,3.66,0.344
N#Cc1ccccc1CN1C[C@@H]2CC[C@H](C1)N(CC1CC1)C2=O,-0.53,13.5,-0.476,12.4,1.74,2.38,13.4,4.71,4.76,14.6,-0.908
COc1cccc(C2CCCN2Cc2nc3c(cnn3C)c(=O)[nH]2)c1 (configuration not stated),-0.893,22.8,2.53,-5.13,0.661,3.8,14.2,17.2,6.4,24.1,-5.39
CCOCC(O)CN1CCN(C(=O)c2cccc(F)c2)CC1 (configuration not stated),-1.53,2.7,-2.77,-2.18,7.92,-2.86,5.17,13.8,0.529,-9.76,-2.68
CC(C)OCC(=O)N1CCCN(Cc2ccc(C#N)cc2)CC1,-2.63,13.2,4.09,11.3,0.94,2.68,10.2,-2.84,8.33,17.1,-8.3
CNS(=O)(=O)c1ccc(C(=O)N2CCCC2c2cnn(C)c2)o1 (configuration not stated),-2.43,7.89,-0.508,-1.15,8.12,0.719,-0.761,1.2,1.48,6.17,-6.23
Cc1ccc(NC2CCN(C(=O)Cc3ccc(C#N)cc3)CC2)nn1,-4.53,2.7,-6.02,18.2,4.81,-4.41,3.24,-19.9,6.4,18.5,-10.7
CC(C(=O)N1CCCN(Cc2ccc(C#N)cc2)CC1)n1ccnc1 (configuration not stated),-3.9,15.8,-24.4,-5.95,-6.01,1.15,17.2,29.1,4.41,12.2,-7.57
CC1CCN(S(=O)(=O)NCCCn2cncn2)CC1,-3.76,6.33,3.29,1.98,1.33,5.38,5.49,23.8,5.21,12.7,-7.93
Cc1n[nH]c(C)c1NC(=O)CN1CCc2c(nc(C3CC3)n2C)C1,-1.39,20.8,-6.42,-4.94,-9.36,0,10.6,37.3,3.88,2.44,-7.54
CC(CN1CCOCC1)NCc1nncn1C1CCCCC1 (configuration not stated),-2.55,1.39,-4.5,-12,-5.54,3.09,9.65,-2.46,6.32,5.13,-1.99
O=C(c1ncccn1)N1C[C@H]2CCC[C@@]2(COCC2CCOCC2)C1,-5.07,10.8,1.99,-7.31,6.16,-0.319,19.9,25.2,6.49,15.4,2.35
COc1ccc(CN2CCC3(CC2)CCN(c2ncccn2)CC3)cc1,-2.42,2.7,0.552,4.9,5.57,8.6,1.29,-26.6,0,5.13,6.6
Cc1c[nH]cc1C(=O)N1CCN(Cc2nc(C(C)C)no2)CC1,-5.12,8.11,-5.14,9.52,-3.81,-2.77,-3.05,17.2,2.97,11,1.56
Cc1occc1C(=O)N1CCC2(CCC(=O)N(CC(N)=O)C2)CC1,-6.56,-4.17,0.341,3.65,-3.6,2.21,10.9,3,-2.1,-7.69,-2.07
CC[C@H](C)[C@H](NC(=O)c1ccccc1-n1cnnn1)C(=O)OC,-2.24,-4,6.42,-4.83,-14.2,-9.33,1.85,-2.35,-1.06,-12.8,1.23
CC1CN(CC(=O)NC(=O)NCc2ccccc2)CCO1 (configuration not stated),-0.548,15.8,0.54,-9.53,3.21,-1.18,19.5,11.4,2.13,7.79,-8.02
Cc1nnc(NC(=O)NCc2cc(F)cc(F)c2)s1,-1.16,21.1,-3.09,-15.6,-9.43,5.75,10.7,13.5,4.43,13.6,-3.4

# — ChEMBL document CHEMBL3988442, “University of Dundee, Small-Polar-MMV Screening Library” (2021)
